Reference: PubChem BioAssay (NCI)
Compounds without any hit were thinned out: in the full panel of roughly 79,000, 15% have a hit. A number with no mark means an inactive call. Calls of active or inactive are those of the source. Rule as the data show it: active = growth inhibition above about 70%; inactive = the rest.

Assays:
[1] = NCI Yeast Anticancer Drug Screen. Data for the rad50 strain (AID 155);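 also: 0% = growth of vehicle-only cultures of the same strain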; conditions: S. cerevisiae rad50 strain growth inhibition, stronger effect = higher value
Summary of the method: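 DNA repair mutant yeast, compound exposure, growth read-out; inhibition is taken relative to vehicle.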

[2] = NCI Yeast Anticancer Drug Screen. Data for the mec2-1 strain (AID 157); conditions: S. cerevisiae mec2-1 strain, stronger effect = higher value
Summary of the method: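 Cells of the genetically defined mec2-1 yeast strain are incubated with test compound. Inhibition of growth is calculated against vehicle-treated controls.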

[3] = NCI Yeast Anticancer Drug Screen. Data for the sgs1 mgt1 strain (AID 161);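 also: 0% = growth of cultures given vehicle only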; conditions: S. cerevisiae sgs1 mgt1 strain, stronger effect = higher value
Summary of the method: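 Test agents were incubated with a DNA-repair-mutant yeast strain. Growth was then read and compared against vehicle-treated controls.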

[4] = NCI Yeast Anticancer Drug Screen. Data for the cln2 rad14 strain (AID 165);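 also: 0% = growth equal to vehicle treated cultures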; conditions: S. cerevisiae cln2 rad14 strain, stronger effect = higher value
Summary of the method: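 The screen exposed genetically defined yeast (cln2 rad14) to test compounds and scored growth inhibition relative to vehicle-treated controls.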

[5] = NCI Yeast Anticancer Drug Screen. Data for the bub3 strain (AID 167); conditions: S. cerevisiae bub3 mutant strain, stronger effect = higher value
Summary of the method: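 In this screen, a yeast mutant lacking normal mitotic checkpoint function is challenged with compound. Relative growth versus vehicle gives the inhibition value.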

[6] = NCI Yeast Anticancer Drug Screen. Data for the mlh1 rad18 strain (AID 175); conditions: S. cerevisiae mlh1 rad18 strain growth inhibition, stronger effect = higher value
Summary of the method: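 Compound-treated yeast growth, normalised to vehicle controls. Strain bears defined DNA repair mutations.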

[7] = at 5.0 µM (retest, dose inferred, filed as 0.5)
[8] = at 50.0 µM (retest, dose inferred, filed as 5.0)

SMILES | growth inhibition [1, 7] | growth inhibition [1, 8] | growth inhibition ([1]; at 50.0 µM) | growth inhibition [2, 7] | growth inhibition [2, 8] | growth inhibition ([2]; at 50.0 µM) | growth inhibition [3, 7] | growth inhibition [3, 8] | growth inhibition ([3]; at 50.0 µM) | growth inhibition [4, 7] | growth inhibition [4, 8] | growth inhibition ([4]; at 50.0 µM) | growth inhibition [5, 7] | growth inhibition [5, 8] | growth inhibition ([5]; at 50.0 µM) | growth inhibition [6, 7] | growth inhibition [6, 8] | growth inhibition ([6]; at 50.0 µM)
CCCOC(=O)COc1ccccc1C(=O)OCCC | 5% | 10% | -1.2% | 2% | 7% | -15.5% | 0% | 11% | 6% | 13% | 15% | 14.9% | 10% | 44% | 23.2% | 0% | 13% | -11.4%
O=c1ncccn1[C@@H]1O[C@H](CO)[C@H](O)C1O (some centres not stated) | 21% | 22% | 64.3% | 13% | 12% | 28.4% | 15% | 12% | 4.15% | 10% | 12% | 10.8% | 23% | 10% | -5.75% | 7% | 31% | -9.3%
Cc1ccc(NC(=S)SCc2ccc(Cl)cc2)cc1C | 12% | 94% (active) | 94.9% (active) | -5% | 60% | 98.2% (active) | 1% | 94% (active) | 98% (active) | -4% | 34% | 86.8% (active) | 18% | 68% | 97.5% (active) | 1% | 82% (active) | 98.6% (active)
CCOc1cc2c(cc1O)CC[C@@H]1[C@@H]2CC[C@]2(C)[C@@H](O)CC[C@@H]12 | 33% | 39% | 41% | 13% | 33% | -10.4% | 13% | 34% | 46.8% | 12% | 30% | 33.4% | 25% | 39% | 44.2% | 27% | 42% | 40.8%
NCCC(N)P(=O)(O)O (configuration not stated) | -166% | -150% | 20.6% | -46% | -48% | 16.2% | -61% | -60% | -3.9% | -61% | -51% | 16.6% | -74% | -71% | 13% | -141% | -111% | 0.45%
CNC(=O)OCc1c(COC(=O)NC)c2n(c1C)-c1ccccc1CCC2 | 23% | 35% | 85.8% (active) | 11% | 70% (active) | 89.6% (active) | 38% | 75% (active) | 90% (active) | 38% | 56% | 88.9% (active) | 50% | 77% (active) | 87.5% (active) | 15% | 43% | 87.6% (active)
Cc1ccccc1N=NC(C(=O)c1ccccc1)C(=O)c1ccccc1 | 7% | 94% (active) | 93.2% (active) | -14% | 96% (active) | 94% (active) | 15% | 93% (active) | 92.2% (active) | 3% | 95% (active) | 90% (active) | 5% | 97% (active) | 92.8% (active) | -8% | 97% (active) | 91.8% (active)
C1=Nc2ccccc2/C1=C/c1ccccc1 | 10% | 22% | 72.9% (active) | -9% | 20% | 48.8% | -13% | 19% | 49.7% | 27% | 26% | 40% | 9% | 38% | 64.4% | 2% | 50% | 52.1%
O=C(CCN1CCOCC1)c1ccc(Oc2ccc(F)cc2)cc1 | 65% | 87% (active) | 67.2% | 64% | 95% (active) | 77% (active) | 80% (active) | 95% (active) | 85.2% (active) | 64% | 66% | 78.1% (active) | 88% (active) | 98% (active) | 85.4% (active) | 74% (active) | 90% (active) | 88% (active)
O=C1/C(=C\c2ccc(Cl)cc2Cl)Sc2scc(-c3cccc([N+](=O)[O-])c3)[n+]21 | 17% | 98% (active) | 85.6% (active) | 36% | 99% (active) | 86.1% (active) | 69% | 98% (active) | 89.9% (active) | 28% | 97% (active) | 88.5% (active) | 96% (active) | 97% (active) | 85.5% (active) | 23% | 99% (active) | 90.9% (active)
Cc1ccc(C(=O)CCCN2CCOCC2)c(C)c1 | 13% | 46% | 77.5% (active) | 5% | 30% | 38.8% | 27% | 57% | 58.8% | 29% | 63% | 50.5% | 30% | 69% | 73.8% (active) | 5% | 43% | 72.8% (active)
C/C(=N/O)c1ccc2c(c1)C(=NO)c1cc(/C(C)=N/O)ccc1-2 | 19% | 98% (active) | 89.9% (active) | -10% | 99% (active) | 94.7% (active) | 10% | 99% (active) | 94.2% (active) | 14% | 99% (active) | 93.7% (active) | 21% | 98% (active) | 93.5% (active) | 1% | 98% (active) | 91% (active)
O=C/C(Br)=C\c1ccccc1 | 36% | 99% (active) | 55.2% | 20% | 99% (active) | 99.2% (active) | 25% | 99% (active) | 49.5% | 12% | 99% (active) | 98.4% (active) | 26% | 99% (active) | 48.4% | 16% | 99% (active) | 7.45%
C#CCCCCCOC(=O)c1cc([N+](=O)[O-])cc([N+](=O)[O-])c1 | 97% (active) | 99% (active) | 98.5% (active) | 99% (active) | 99% (active) | 99% (active) | 99% (active) | 99% (active) | 99% (active) | 95% (active) | 98% (active) | 98.1% (active) | 98% (active) | 99% (active) | 99.2% (active) | 99% (active) | 99% (active) | 98% (active)
O=Nc1c2n[nH]c1CCCCCCCCC2 | 24% | 99% (active) | 99.4% (active) | 45% | 99% (active) | 99.4% (active) | 56% | 99% (active) | 99.5% (active) | 23% | 99% (active) | 99.5% (active) | 37% | 99% (active) | 99.3% (active) | 75% (active) | 99% (active) | 96.8% (active)
COc1ccccc1C(C)c1ccc2ccccc2c1C(=O)O (configuration not stated) | 11% | 91% (active) | 94.6% (active) | 2% | 93% (active) | 94% (active) | 1% | 90% (active) | 95% (active) | 7% | 93% (active) | 96.1% (active) | -6% | 87% (active) | 93.4% (active) | 2% | 94% (active) | 96% (active)
CS[C@H]1CC[C@H]2[C@@H]3CCc4cc(O)ccc4[C@H]3CC[C@]12C | 0% | 73% (active) | 71.6% (active) | 2% | 66% | 61.8% | 0% | 71% (active) | 63.4% | 7% | 85% (active) | 87.6% (active) | 12% | 81% (active) | 82.8% (active) | -8% | 75% (active) | 85.8% (active)
O=[N+]([O-])c1ccc(Sc2c3ccccc3nc3ccccc23)nc1 | 94% (active) | 99% (active) | 98.3% (active) | 82% (active) | 99% (active) | 97.5% (active) | 62% | 99% (active) | 97.7% (active) | 83% (active) | 98% (active) | 96.7% (active) | 49% | 99% (active) | 96.5% (active) | 66% | 99% (active) | 97.2% (active)
CC(C)Cn1cnc2c(SCc3cccc(F)c3)nc(N)nc21 | 0% | 27% | -10.4% | -1% | 12% | 8.05% | 2% | 31% | 67.8% | -5% | 54% | -10.2% | 2% | 35% | 73.3% (active) | 0% | 45% | 37%
